This note sets out measurements from PubChem BioAssay (Tox21).

Records with an inconclusive call do not appear. Where a call stands in place of a potency, no number is given. Calls of active or inactive are those of the source. Calls follow the shape of the full dose curve.

Chain of Beta-2 adrenergic receptor (Homo sapiens) (P07550 whole entry, looked up): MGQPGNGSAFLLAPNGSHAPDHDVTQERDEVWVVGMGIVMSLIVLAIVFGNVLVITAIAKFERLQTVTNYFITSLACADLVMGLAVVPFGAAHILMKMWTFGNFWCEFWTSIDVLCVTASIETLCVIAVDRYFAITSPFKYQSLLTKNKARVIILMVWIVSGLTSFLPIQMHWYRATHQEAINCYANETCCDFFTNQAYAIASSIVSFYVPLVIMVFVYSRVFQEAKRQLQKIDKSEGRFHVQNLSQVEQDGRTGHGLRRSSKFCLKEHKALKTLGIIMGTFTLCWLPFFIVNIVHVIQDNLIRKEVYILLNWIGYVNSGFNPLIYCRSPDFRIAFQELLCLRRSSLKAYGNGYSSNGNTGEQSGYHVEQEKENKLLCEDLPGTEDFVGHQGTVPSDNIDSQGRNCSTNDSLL

This assay concerns the target Beta-2 adrenergic receptor (Homo sapiens) (UniProt P07550). Briefly: Adrenergic beta2 receptor (ADRB2) small molecule antagonists, cell-based qHTS assay (AID 1963592). Also: nearly all actives have a fitted effect of over 50% in size. As to conditions: CHO-ADRB2 cells, isoproterenol-stimulated cAMP HTRF ratio, 0.5 h; series mostly up to 92.4 µM. The text has this:
U.S. Tox21 Program National Center for Advancing Translational Sciences [NCATS] Division of Preclinical Innovation [DPI] U.S. Environmental Protection Agency [EPA] National Institutes of Environmental Health Sciences [NIEHS] National Toxicology Program [NTP] U.S. Food and Drug Administration [FDA] Tox21 Assay Overview: Beta adrenergic receptors (Beta-ARs) belong to the G-protein coupled receptor (GPCR) superfamily, includes three subtypes - beta1, beta2, and beta3. Beta1-AR is the predominant receptor subtype expressed in the heart, and beta2-AR is expressed in the kidney, lung, blood vessel and in the heart, and beta3 is found in the adipocytes. Beta1 and 2 ARs couple to Gs protein and elevate cyclic adenosine mono phosphate (cAMP), which activates protein kinase A and leads to the downstream signaling responsible for the physiological actions. Beta-AR agonists or antagonists are the most prescribed therapeutic agents for heart failure and asthma, and these were one of the first target receptors for the rational drug design. Tox21 10K compound library was screened using the cAMP-Gs dynamic assay (Cisbio Bioassays, Shelton, CT) to identify agonists/antagonists of the Gs-coupled human adrenergic, beta2 receptor (ADRB2) in the CHO-ADRB2 cell line (Codex BioSolutions, Inc. Gaithersburg, MD), which stably over-expresses ADRB2. The principle of cAMP-Gs dynamic assay is based on HTRF technology, which facilitates the fluorescence resonance energy transfer (FRET) between donor Europium cryptate and acceptor d2-labeled cAMP. The cAMP generated within cells competes with the red acceptor, d2-labled cAMP, for binding to the monoclonal anti-cAMP-cryptate (Europium donor). An increase in intracellular cAMP leads to the disruption of FRET signal, and the signal is inversely proportional to the cAMP concentration. Propranolol HCl (Sigma-Aldrich, St. Louis, MO) was used as a positive control in the screening.
Tox21 Assay Protocol Summary: CHO-ADRB2 cells were dispensed at 1,000/well in 4uL assay medium into white/solid 1536-well plates (Greiner Bio-One North America Inc., Monroe, NC) using a Multidrop Combi dispenser (ThermoFisher Scientific, Waltham, MA). The assay plates were incubated at 37C and 5% CO2 for an overnight (18-20hr). Then positive control and test compounds dissolved in DMSO were transferred to the assay plates at 23nL using a Pintool station (Wako, San Diego, CA). Following the compound and positive control transfer, 1uL agonist-stimulation mix containing 1nM Isoproterenol HCl, 100uM IBMX and 25uM Ro-20-1724 was added to each well of the assay plates using BioRAPTR Flying Reagent Dispenser (FRD, Beckman Coulter, Brea, CA). The assay plates were incubated at room temperature for 0.5hr. Then 2.5ul each d2-labled cAMP and anti-cAMP-cryptate solutions were added separately to each well of the assay plates using an FRD and the assay plates were incubated at room temperature for 1hr. The fluorescence signal was measured at two different wavelengths (665nm and 615nm) using an Envision plate reader (Perkin Elmer, Shelton, CT). Data were expressed as the ratio of 665 nm/615 nm.
Background: In qHTS, concentration-response curves come from the screen itself.
In the case of `CC(C)N(C)C`, the Potency result was “inactive”.
For the compound `C=C[Si]1(C)O[Si](C)(C=C)O[Si](C)(C=C)O[Si](C)(C=C)O1` (stereo not given), the Potency entry is “inactive”.
To `CCOC(=O)/C=C/c1ccccc1` belongs “inactive”; to `Nc1c(I)cc(I)c(C(=O)N(CCC(=O)O)c2ccccc2)c1I`, “inactive”.
The same measure for `COc1c2occc2cc2ccc(=O)oc12`: “inactive”.
As for `C=C1CCC2CC1C2(C)C` (stereo not given), the Potency result was “inactive”.
`CCCc1ncc(C[n+]2ccccc2C)c(N)n1`: the Potency result is “inactive”.
For `COC(=O)c1ccc(C(=O)OC)c(C(=O)OC)c1`, the Potency entry is “inactive”.
The same measure for `CCCCCC1Nc2cc(C(F)(F)F)c(S(N)(=O)=O)cc2S(=O)(=O)N1` (stereo not given): “inactive”; for `O=C1c2ccccc2C(=O)N1CCc1noc(-c2ccc(CN3CCCCCC3)s2)n1`: “inactive”.
For `COc1ccnc(CS(=O)c2nc3ccc(OC(F)F)cc3[nH]2)c1OC` (stereo not given), the Potency result is “inactive”.
As to `COc1cc(C(C)(C)C)c(O)c(C(C)(C)C)c1`, the Potency result is “inactive”.
On to `CCN1CCN(C(=O)N[C@@H](C(=O)N[C@@H]2C(=O)N3[C@@H]2SC(C)(C)[C@H]3C(=O)O)c2ccccc2)C(=O)C1=O`, for which the Potency result is “inactive”.
In the case of `CC(C)=CCC[C@](C)(O)[C@@H]1CC=C(C)CC1`, the Potency entry was “inactive”.
With `CC(C)C1=CC2=CC[C@@H]3[C@](C)(CCC[C@@]3(C)C(=O)O)[C@H]2CC1`, the Potency result was “inactive”.
To `COCc1nnc(-c2ccc[n+]([O-])c2)n1-c1c(Cl)c(Cl)cc2[nH]c(=O)c(=O)[nH]c12` belongs “inactive”; to `CCCCCCCCCCCCCCCCC(C(=O)O)C(O)(CC(=O)O)C(=O)O` (stereo not given), “inactive”.
To `CCCNC(C)(C)COC(=O)c1ccccc1` belongs “inactive”; to `CCO[Si](CC(C)C)(OCC)OCC`, “inactive”; to `O=C(O)c1ccccc1-c1ccc(C(F)(F)F)cc1`, “inactive”.
Consider `CCCCCCCCCCCCN1CCCC1=O`, for which the Potency result was “inactive”.
To `CCCCc1oc2ccccc2c1C(=O)c1cc(I)c(OCCN(CC)CC)c(I)c1` belongs “inactive”.
On to `CCCCCCCCCCCCOCCOS(=O)(=O)O`, for which the Potency result was “inactive”.
Take `C/C=C/C=C/C=O`: the Potency entry is “inactive”.
To `CCCCNC1CC(C)(C)NC(C)(C)C1` belongs “inactive”; to `CC1(C)SC(C)(C)SC(C)(C)S1`, “inactive”; to `CCCCCCC[N+](CC)(CC)CCCCc1ccc(Cl)cc1`, “inactive”.
Regarding `CC(Oc1c(Cl)cccc1Cl)C1=NCCN1` (stereo not given), the Potency result was “inactive”.
For `O=C(O)COC(=O)Cc1ccccc1Nc1c(Cl)cccc1Cl`, the Potency result is “inactive”.
On to `Cc1onc(-c2c(Cl)cccc2Cl)c1C(=O)Cl`, for which the Potency result was “inactive”.
`CCCCN1C(=O)[C@@H]([C@H](O)C2CCCCC2)NC(=O)C12CCN(Cc1ccc(Oc3ccc(C(=O)O)cc3)cc1)CC2`: the Potency entry was “inactive”.
With `COc1ccc(CCO)cc1`, the Potency result is “inactive”.
Turning to `CCO/C=C1\N=C(c2ccccc2)OC1=O`, the Potency entry was “inactive”.
Consider `Cc1c(C(=O)NN2CCCCC2)nn(-c2ccc(Cl)cc2Cl)c1-c1ccc(Cl)cc1`, for which the Potency result was “inactive”.
`N#CCCN(CCO)CCO`: the Potency entry is “inactive”.
`CCCCc1oc2ccc(NS(C)(=O)=O)cc2c1C(=O)c1ccc(OCCCN(CCCC)CCCC)cc1`: the Potency result is “inactive”.
For the compound `CCc1ccc(C)cc1`, the Potency result was “inactive”.
`CCCCCOC(=O)c1ccc(O)cc1`: the Potency result is “inactive”.
On to `Fc1ccc(C(c2ccc(F)cc2)N2CCN(C/C=C/c3ccccc3)CC2)cc1`, for which the Potency result was “inactive”.
The same measure for `O=C(O)CNC(=O)c1ccccc1`: “inactive”.
